“And” between values parts separate entries of the source, which are not always exact repeats. Equal entries are not always repeated. The source made the active and inactive calls. Cut-off read from the data, not from the text of the source, unless noted: active = parasite load remaining mostly below about 12% (no sharp cut-off); inactive = mostly above about 10%.
Experiments:
[1] = P. berghei load reduction in hepatocytes – cell-based, HepG2, luciferase luminescence, HepG2 viability, primary screen (AID 624349);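 note: 100% = mean of DMSO negative control wells on the same plate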; conditions: P. berghei liver stage in HepG2, luciferase luminescence, concentration not given here; parasite load remaining: stronger effect = lower value; viability: measured here: HepG2 viability without parasites
[2] = Wnt pathway potentiators raising nuclear beta-catenin – imaging, WNT3A-conditioned medium, mouse C2C12, NPC library, primary screen (AID 1117326; in the data active = nuclear beta-catenin stimulation mostly above about 4.2%, no sharp cut-off; inactive = mostly below about 10%; note: reference of the scale not given here); conditions: stronger effect = higher value
[3] = stimulators of insulin release from INS-1E, primary screen, cell-based, 5 mM glucose, NPC library (AID 1117329;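 active = compound raises insulin release from rat beta cells at 5 mM glucose, no numeric limit stated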; note: reference of the scale not given here); conditions: rat INS-1E insulin secretion, at 10 µM, stronger effect = higher value
[4] = growth inhibition of GSK3B-pretreated HCT116 cells – cell-based, CellTiter-Glo, 0.2 to 20 µM (AID 1117336;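 active = compounds lowering colon cancer cell viability after pretreatment blocking the GSK3B kinase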); conditions: HCT116 viability after GSK3B inhibitor, at 20 µM, stronger effect = higher value
[5] = inhibition of endothelial tube formation, primary screen, imaging, VEGF stimulated, CD31 staining, tube area, NPC library (AID 1117340;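 active = compound that reduces growth-factor-driven endothelial tube area in a mixed cell culture, no cutoff stated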); conditions: VEGF-stimulated ADSC/ECFC co-culture, at 10 µM, stronger effect = higher value
[6] = GLP1 release stimulators, primary, NCI-H716, NPC library (AID 1117341;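 active = compound raises GLP1 secretion from the human gut endocrine cells, with no numeric limit stated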; note: reference of the scale not given here); conditions: NCI-H716 cells, at 10 µM, stronger effect = higher value
[7] = HCT116 colon cancer cell growth inhibition, primary screen, CellTiter-Glo luminescence, NPC library (AID 1117342;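 active = compounds that lower survival of HCT116 colon cancer cells in the luminescence readout, no numeric limit stated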); conditions: at 20 µM (top of the series)
[8] = reduced SW480 viability measured with CellTiter-Glo, NPC library, primary (AID 1117343;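 active = compounds that lower viability of the colon cancer cells in the luminescence readout, with no numeric limit stated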); conditions: CellTiter-Glo luminescence; at 20 µM (top of the series)
[9] = NPC library primary testing for decreased DLD-1 cell viability via CellTiter-Glo (AID 1117346;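 active = compounds that lower survival of DLD-1 colon cancer cells in the luminescence readout, no cutoff given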); conditions: DLD-1 viability, CellTiter-Glo luminescence; at 20 µM (top of the series)
[10] = target: 6-phosphogluconate dehydrogenase, decarboxylating (Homo sapiens) (UniProt P52209); assay: inhibition of human phosphogluconate dehydrogenase – biochemical, recombinant enzyme, NADPH absorbance, primary screen (AID 1159550;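 active = at least 20% inhibition of 6-phosphogluconate dehydrogenase activity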); conditions: recombinant 6PGD, NADPH absorbance 341 nm; at 10 µM; stronger effect = higher value
Sequence of 6-phosphogluconate dehydrogenase, decarboxylating (Homo sapiens) (P52209 whole entry, looked up): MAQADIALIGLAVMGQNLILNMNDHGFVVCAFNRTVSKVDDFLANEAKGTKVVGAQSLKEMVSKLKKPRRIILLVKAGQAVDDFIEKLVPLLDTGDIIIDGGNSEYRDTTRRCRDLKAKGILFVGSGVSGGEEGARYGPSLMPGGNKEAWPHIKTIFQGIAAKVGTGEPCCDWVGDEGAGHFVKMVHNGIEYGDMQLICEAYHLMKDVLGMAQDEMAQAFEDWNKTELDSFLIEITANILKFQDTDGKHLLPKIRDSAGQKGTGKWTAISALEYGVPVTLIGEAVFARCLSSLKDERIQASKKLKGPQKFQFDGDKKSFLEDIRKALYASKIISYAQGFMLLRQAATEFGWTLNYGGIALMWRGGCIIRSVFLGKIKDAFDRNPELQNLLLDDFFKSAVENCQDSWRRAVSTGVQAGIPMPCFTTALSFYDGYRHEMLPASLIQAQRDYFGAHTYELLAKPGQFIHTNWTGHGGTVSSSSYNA

| Structure (SMILES) | parasite load remaining [1] | viability [1] | nuclear beta-catenin stimulation ([2]; at 10 µM) | nuclear beta-catenin stimulation ([2]; stimulation, at 2 µM) | insulin secretion stimulation [3] | viability decrease [4] | tube area decrease [5] | GLP1 secretion stimulation [6] | inhibition of viability [7] | viability decrease (inhibition) [8] | viability decrease (inhibition) [9] | inhibition [10] |
| --- | --- | --- | --- | --- | --- | --- | --- | --- | --- | --- | --- | --- |
| Nc1ccc(S(=O)(=O)NC(=O)c2ccccc2)cc1 | 105% (inactive) and 86.8% (inactive) and 33.6% (inactive) | 105% and 73% and 95.8% | 1.5% (inactive) | 1.1% | -1.7% (inactive) | -10.1% (inactive) | -16.9% (inactive) | 0.6% (inactive) | 0.2% (inactive) | -9.5% (inactive) | -14.3% (inactive) | -6.69% (inactive) |
| OCc1ccccc1O | 91.8% (inactive) and 36.5% (inactive) | 78.7% and 97.3% | 0.4% (inactive) | 1.3% | -0.1% (inactive) | -7.2% (inactive) | 19.2% (inactive) | -0.3% (inactive) | -6.03% (inactive) | -5.8% (inactive) | -17.8% (inactive) | -10.9% (inactive) |
| CN(Cc1cc(Br)cc(Br)c1N)C1CCCCC1 | 167% (inactive) and 46% (inactive) and 10.9% (inactive) | 89% and 109% and 68% | -0.1% (inactive) | -0.5% | 6.9% (inactive) | 87.5% (active) | 7.5% (inactive) | -1.6% (inactive) | 80.7% (active) | 125% (active) | 97.2% (active) | 16% (inactive) |
| COc1cnc(NS(=O)(=O)c2ccc(N)cc2)nc1 | 75.1% (inactive) and 108% (inactive) and 64.2% (inactive) | 93.4% and 66.1% and 87.2% | 0.2% (inactive) | 2% | 1.9% (inactive) | -21.6% (inactive) | -5.6% (inactive) | 0.5% (inactive) | -7.43% (inactive) | 23.4% (inactive) | -14.6% (inactive) | -8.19% (inactive) |
| NS(=O)(=O)c1cc2c(cc1Cl)NC(CSCc1ccccc1)=NS2(=O)=O | 72.5% (inactive) and 98.3% (inactive) and 56.3% (inactive) | 97% and 76.2% and 98.6% | -0.6% (inactive) | 0.7% | 0% (inactive) | -14.2% (inactive) | 5% (inactive) | 0.4% (inactive) | -3.3% (inactive) | 0.9% (inactive) | -17.1% (inactive) | -3.14% (inactive) |
| CCCCCCOc1ccccc1C(N)=O | 151% (inactive) | 88.6% | 2.2% (inactive) | -1% | -0.6% (inactive) | -31.8% (inactive) | -2.6% (inactive) | -2.8% (inactive) | 19.5% (inactive) | 36.2% (inactive) | 11.6% (inactive) | -1.25% (inactive) |
| Nc1c2ccccc2nc2ccccc12 | 23.3% (inactive) and 22.9% (inactive) | 78.7% and 67.3% | 21.1% (inactive) | 0.1% | 39.7% (active) | 49.2% (active) | 81.5% (active) | 11.4% (inactive) | 105% (active) | 107% (active) | 49% (active) | -6.58% (inactive) |
| Cc1[nH]c(C)c(Cl)c(=O)c1Cl | 132% (inactive) and 21.1% (inactive) and 5.5% (inactive) | 78.8% and 117% and 80.5% | 1.4% (inactive) | 0.4% | -1.1% (inactive) | 10.2% (inactive) | -15.3% (inactive) | 0.1% (inactive) | 6.55% (inactive) | 29% (inactive) | 11.2% (inactive) | -15% (inactive) |
| CN(C)/N=N/c1nc[nH]c1C(N)=O | 56% (inactive) and 17.1% (inactive) | 91.9% and 74% | 1.8% (inactive) | -1.7% | 1.8% (inactive) | -107% (inactive) | 85.4% (active) | -1.3% (inactive) | -2.45% (inactive) | 34.5% (inactive) | -4.2% (inactive) | -2.23% (inactive) |
| COc1c2occc2c(OC)c2c(=O)cc(C)oc12 | 32.5% (inactive) and 95.1% (inactive) | 48.9% and 88.8% | 2.2% (inactive) | 0.4% | 0.7% (inactive) | -6.4% (inactive) | 21.8% (inactive) | 5.9% (inactive) | -7.6% (inactive) | 21.5% (inactive) | -0.4% (inactive) | 1.04% (inactive) |
| COc1cc(N)c(Cl)cc1C(=O)NC1CCN(Cc2ccccc2)CC1 | 50.5% (inactive) and 24.1% (inactive) and 67.3% (inactive) | 116% and 86.9% and 74.5% | 3.1% (inactive) | 0.9% | 9.3% (inactive) | -6.7% (inactive) | 5.3% (inactive) | -0.7% (inactive) | 38.2% (inactive) | 26.2% (inactive) | 6.4% (inactive) | -7.99% (inactive) |
| CCOC(=O)NNc1nncc2ccccc12 | 44.2% (inactive) and 101% (inactive) and 89.6% (inactive) | 43.6% and 65.7% and 90.2% | 3.8% (inactive) | 5.1% | 3.7% (inactive) | 0.3% (inactive) | -6.6% (inactive) | -0.3% (inactive) | -0.97% (inactive) | 9.4% (inactive) | 6.7% (inactive) | -20.7% (inactive) |

Reference: PubChem BioAssay
